Test results as given in PubChem BioAssay (NCI).
This is part of a sample that, as a whole, favours compounds with a hit. Of some 83,000 tested, about 20% had one in any assay.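 96-well plates, one dose, 48 hours. Percent growth reported; active if below 10.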 Values without a mark were called inactive. Calls of active or inactive are those of the source.

tested on: NCI-H460 lung; experiment: NCI-60 one-dose screen, 48 h (100 = growth as untreated, 0 = no growth, -100 = all killed); details: 10 µM unless noted
Procedure: Growth inhibition of the NCI-H460 human Non-Small Cell Lung tumor cell line is measured as a screen for anti-cancer activity. Cells are grown in 96 well plates and exposed to the test compound for 48 hours. Compounds are tested at a single concentration, which is 10^-5 M for most compounds. The reported endpoint is percent growth (GI% or GIPRCNT), where numbers from 0 - 100% represent growth inhibition, and numbers from -100% - 0 represent cell death. For example, a value of 40 represents 60% growth inhibition. A value of 0 means no net growth occurred over the course of the experiment. A value of -40 indicates 40% of cells at the beginning of the experiment died by the end of the experiment. A value of -100 means all cells are dead at the end of the experiment.
NCI-60 Human Tumor Cell Lines Screen was performed using the standard one-dose NCI protocol, which is described in more detail at https://dtp.cancer.gov/discovery_development/nci-60/default.htm.
Compounds with GIPRCNT values below 10 were considered active. Activity score was based on GIPRCNT using the following formula: […]
Score is 0 for GIPRCNT values of 100 or above, 50 for GIPRCNT values of 0, and 100 for GIPRCNT values of -100.

Structure (SMILES)	growth
CC(O)Cc1c[nH]c(=O)[nH]c1=O (stereo not given)	103%
C=C[C@@]1(C)CC(=O)[C@@H](C(C)(C)c2cn(C)c3ccc(Br)cc23)C[C@@H]1O[Si](C)(C)C(C)(C)C	101%
O=C(Cc1ccc(/C=C/C(=O)c2ncc[nH]2)cc1)Nc1cc(F)c(F)c(F)c1	28.2%
O=Nc1ccc(NC(=O)Nc2ccc([N+](=O)[O-])cc2)cc1	91.5%
O=C1O[C@@H](c2ccccc2Cl)[C@@H]2c3cc4c(cc3CCN12)OCO4	101%
COc1cc2c3c(c4c5ccccc5[nH]c4c2c(OC)c1OC)C(=O)N(CCN1CCCCC1)C3=O	-48.3% (active)
C#COc1cccc(Nc2ncnc3cc(NC(=O)[C@H](C)Cl)ccc23)c1	3.29% [6.25 µM] (active)
CCOC(=O)C1=C(CCl)N(C)C(=O)NC1c1ccc2c(c1)OCO2 (stereo not given)	72.1%
CCN1C(=O)N(CC)C2C1NN=c1s/c(=C\c3ccc(OC)cc3)c(=O)n12 (stereo not given)	4.22% (active)
c1cc(OCCN2CCCCCC2)ccc1CNc1ccc2nc(CCC3CCCCC3)[nH]c2c1	68.3%
COc1nc(/C=C\Nc2ccc3c(c2)OCCOCCOCCOCCO3)nc(OC)n1	97.3%
CSc1ccc2c3c(n(C[C@H](O)CO)c(=O)c2c1)-c1ccccc1C3=O	6.06% (active)
ClCCn1cnc2c(SCc3ccccc3)ncnc21	12.2%
CN1C(=O)/C(=C/c2ccc(C(=O)Nc3ncc(Cc4cc(Cl)ccc4Cl)s3)cc2)SC1=S	73.7%
Cc1cccc(NC(=O)Cn2cc(CN3CCN(c4ccnc5cc(Cl)ccc45)CC3)nn2)c1	94%
CCCCO[C@@H]1C=C2[C@H]3CC(C)(C)C(=O)C[C@]3(C(=O)O[C@@H]3O[C@H](CO[C@@H]4O[C@H](CO)[C@@H](OC5OC(C)C(O)C(O)C5O)[C@H](O)[C@H]4O)[C@@H](O)[C@H](O)[C@H]3O)CC[C@@]2(C)[C@]2(C)CC[C@H]3C(C)(C)C(=O)CC[C@]3(C)[C@@H]12 (stereo not given in full)	91.8%
Nc1c(Br)cc2c(c1Br)Cc1cc([N+](=O)[O-])ccc1-2	83.2%
COc1ccc(C/C(C)=C(\c2ccc(Cl)cc2)c2ccc(OCCN3CCCC3)cc2)cc1	81.9%
O=c1oc2c(cnc3ccccc32)cc1-c1cccc(Cl)c1	106%
Oc1ccc(-c2nc3ccc4[nH]ncc4c3c3c2CCCC3)c(F)c1	29%

Structure (SMILES)	growth
COc1cc(Cc2cc(-c3ccccc3)nn(Cc3ccccc3)c2=O)cc(OC)c1OC	37.3%
C=C(C)[C@@H]1CC[C@]2(C(=O)N3CCN(C)CC3)CC[C@]3(C)[C@H](CC[C@@H]4[C@@](C)(CCC(=O)O)[C@H](C(=C)C)CC[C@]43C)[C@@H]12	78%
CCN1C2CCC1/C(=C\c1ccccc1)C(=O)/C2=C/c1ccccc1	51.5%
CCOC(=O)C/C(=N\Nc1cc(=O)[nH]c2ccc(OC)cc12)C(=O)OCC	100%
N#Cc1c(-c2ccc(Cl)cc2)nc(NN=Cc2ccc[nH]2)nc1N1CCOCC1	36.7%
CC12OC(CC(O)C1O)n1c3ccccc3c3c4c(c5c6ccccc6n2c5c31)C(=O)N(CCN1CCCC1)C4=O (stereo not given)	-17.3% (active)
COCCn1cc(-c2nc(-c3c[nH]c4ncccc34)cs2)c2ccccc21	22.6%
O=C(NCCCCCCNC(=O)OCc1ccc2c(Cl)cc(Cl)c(O)c2n1)OCc1ccc2c(Cl)cc(Cl)c(O)c2n1	-30.7% (active)
Nc1[nH]nc2nc(-c3ccccc3)n3c4ccccc4nc3c12	93%
Nc1nc(N(Cc2ccccc2)c2ccccc2)c2cn[nH]c2n1	75.8%
CCOC(=O)c1cnn(CC(C)O)c1NC(=O)NCc1ccccc1C(F)(F)F (stereo not given)	109%
COc1ccccc1/C=C/C(=O)Nc1ccc(F)cc1	102%
CCOC(=O)C#Cc1c(C(=O)OCC)nnn1[C@@H]1O[C@H](COC)[C@@H](OC)[C@H]1OC	109%
CCN(CC)CCOc1ccc(C(=O)/C=C\c2ccc(Cl)cc2Cl)cc1	61.3%
O=C(Nc1ccc(Nc2ccncc2)cc1)c1ccc(Nc2ccnc3ccc([N+](=O)[O-])cc23)cc1	68.2%
CCN1CCN(CCNc2nccc(-c3c(-c4ccc(F)c(O)c4)nc4occn34)n2)S1(=O)=O	34.9%
O=C1CCCCN1c1ccc(C2=NCCCN2)cc1	94.9%
COc1ccc(/C=C2\c3cc(OC)c(OC)c(OC)c3CC[C@@H]2O)cc1F	13.8%
C=C(C)[C@@H]1CC[C@]2(C)[C@H](C=CC3=C4C[C@@](C)(CO)CC[C@]4(C)CC[C@]32C)[C@@]1(C)CCCN	-86.2% (active)
Nc1cc(-c2ccc(Cl)cc2)nn1-c1nnc(/C=C/c2ccco2)c(=O)[nH]1	20.4%
